Reference: the supplement of paper PMC6897291

Tested on: RIVA
Assay: growth inhibition by drug alone (1 - RLU/untreated control) (fraction); higher = stronger inhibition
Details: 177Lu-lilotomab satetraxetan 0 ug/ml
Description: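 RIVA (RI-1) ABC-DLBCL cells were pretreated or not for 18 h with 0.5 ug/ml 177Lu-lilotomab satetraxetan (600 MBq/mg), washed and seeded (3000 cells/well) on 384-well plates pre-printed with the Selleck Cambridge Cancer Compound library. Viability was read by RealTime-Glo luminescence on days 3-6 after seeding. Effect = 1 - RLU/mean RLU of the 48 untreated no-drug control wells per plate; Bliss score = (M-E)/(1-Fa).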

| Structure (SMILES) | growth inhibition by drug alone (10 nM, time (day): 3) | growth inhibition by drug alone (10 nM, time (day): 4) | growth inhibition by drug alone (10 nM, time (day): 5) | growth inhibition by drug alone (10 nM, time (day): 6) | growth inhibition by drug alone (100 nM, time (day): 3) | growth inhibition by drug alone (100 nM, time (day): 4) | growth inhibition by drug alone (100 nM, time (day): 5) | growth inhibition by drug alone (100 nM, time (day): 6) |
| --- | --- | --- | --- | --- | --- | --- | --- | --- |
| CC(=O)Nc1ccc(OC[C@](C)(O)C(=O)Nc2ccc([N+](=O)[O-])c(C(F)(F)F)c2)cc1 [Andarine (GTX-007)] | 0.017 | -0.0064 | -0.271 | -0.322 | -0.229 | -0.219 | -0.21 | -0.215 |
| Cn1cc(C2=C(c3cn(C4CCN(Cc5ccccn5)CC4)c4ccccc34)C(=O)NC2=O)c2ccccc21 | -0.161 | -0.222 | -0.236 | -0.302 | -0.273 | -0.319 | -0.329 | -0.414 |
| O=C(O)c1nn(Cc2ccc(Cl)cc2Cl)c2ccccc12 [Lonidamine] | 0.0283 | 0.0585 | 0.0114 | -0.393 | -0.419 | -0.301 | -0.332 | -0.381 |
| Cc1cc2c(C(C)C)c(O)c(O)c(C=O)c2c(O)c1-c1c(C)cc2c(C(C)C)c(O)c(O)c(C=O)c2c1O [Gossypol] | -0.235 | -0.278 | -0.288 | -0.349 | -0.0878 | -0.143 | -0.172 | -0.216 |
| CC1=C2C[C@H]3[C@@H](CC=C4C[C@@H](O)CC[C@@]43C)[C@@H]2CC[C@]12O[C@@H]1C[C@H](C)CN[C@H]1[C@H]2C [Cyclopamine] | -0.0274 | 0.0131 | -0.0438 | -0.264 | 0.0149 | 0.0126 | -0.0321 | -0.131 |
